14 compounds from PubChem BioAssay can be followed below.

Test [1] has as its system Wnt5a (protein binding on small-molecule microarray). Briefly: small molecules binding Wnt5a protein – biophysical, small-molecule microarray, 635/667 nm fluorescence, primary screen (AID 1142).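 Also: fluorescence read at 667 nm with signal to noise per printed feature.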 As to conditions: 635 nm fluorescence, higher = more signal.
Test [2] in a line: ATP-based viability of Huh7 replicon cells – cell-based, CellTiter-Glo luminescence, basal, 48 h, cytotoxicity control for HCV replication inhibitor project, primary screen (AID 1143).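 Also: Huh7 hepatoma cells carrying a hepatitis C replication reporter with no stimulus; test concentration not given here.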 The following applies: higher = more signal, called active from +8 up or from −8 down. On the technique in general: Replicon systems follow genome replication, usually without infectious particles.

Test [3] can be described thus: Pseudomonas biofilm growth suppression – PAO1 strain, BacTiter-Glo luminescence, LB-PBS, primary screen (AID 1144). As to conditions: P. aeruginosa PAO1 biofilm, 12 h, higher = more signal.
Test [4] in a line: basal CRE-LacZ reporter activity in PC12 – cell-based, unstimulated, primary screen (AID 1145). As to conditions: no forskolin, luminescence, 4.5 h, higher = more signal, called active from +8 up or from −8 down.
Test [5] is described as follows: forskolin-driven CRE-LacZ activity in PC12 – cell-based, CRE-LacZ reporter, forskolin-stimulated, primary screen (AID 1146).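 Also: PC12 cells with 6xCRE LacZ reporter stimulated by forskolin 10 µM; beta-galactosidase reporter signal reflecting CREB driven transcription.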 The following applies: luminescence, 4.5 h, higher = more signal, called active from +8 up or from −8 down.
Test [6] has as its target Streptavidin (Streptomyces avidinii) (UniProt P22629). Briefly: compounds binding control protein streptavidin – biophysical, small-molecule microarray, 635/667 nm fluorescence, artefact control for SMM compound annotation, primary screen (AID 1147).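 Also: signal reflects streptavidin binding to arrayed compounds as a control protein.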 As to conditions: higher = more signal.
Test [7] can be described thus: probe aInhba binding on compound microarray – biochemical, small-molecule microarray, 635/667 nm fluorescence, primary screen (AID 1148).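 Also: score merges 667nm spot fluorescence with signal-to-noise for antibody binding to printed compounds.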 As to conditions: higher = more signal.
For test [8], the target named is Torsin-1A (Homo sapiens) (UniProt O14656). Briefly: TOR1A wild-type binding on microarray – cell lysate, small-molecule microarray, lysate, 635/667 nm, primary screen (AID 1149). As to conditions: COS7 hTOR1A-WT lysate, 635 nm fluorescence, higher = more signal.
Sequence of Torsin-1A (Homo sapiens) (O14656 whole entry, looked up): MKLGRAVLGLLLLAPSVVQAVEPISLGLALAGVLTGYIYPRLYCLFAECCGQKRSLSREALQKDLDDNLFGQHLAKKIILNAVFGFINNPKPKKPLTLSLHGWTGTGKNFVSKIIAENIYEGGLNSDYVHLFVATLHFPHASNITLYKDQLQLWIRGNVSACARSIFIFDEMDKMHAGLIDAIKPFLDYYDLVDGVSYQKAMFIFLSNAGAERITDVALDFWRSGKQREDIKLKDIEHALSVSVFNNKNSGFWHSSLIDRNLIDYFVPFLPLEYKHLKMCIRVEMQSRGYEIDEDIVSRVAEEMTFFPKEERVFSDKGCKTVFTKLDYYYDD
The target is the same in test [9]. Briefly: torsin A mutant lysate binding on microarrays – cell lysate, small-molecule microarray, COS7 lysate, 635/667 nm fluorescence, primary screen (AID 1150).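 Also: score pools 667 nm emission and signal to noise measuring lysate protein binding.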 As to conditions: COS7 hTOR1A mutant lysate, 635 nm fluorescence, higher = more signal.
In test [10] the test system is Sonic hedgehog protein (Shh). In words: Sonic hedgehog microarray binding compounds – biochemical, small-molecule microarray, 635/667 nm fluorescence, primary screen (AID 1151).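 Also: Shh protein binding to compounds spotted on small-molecule microarray slides; score combines spot fluorescence intensity with signal-to-noise across triplicate slides.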 The following applies: 635 nm fluorescence, higher = more signal.

Calls of active or inactive are those of the source. Unless noted, no rule for the calls is given here.

Sequence of Streptavidin (Streptomyces avidinii) (P22629 whole entry, looked up): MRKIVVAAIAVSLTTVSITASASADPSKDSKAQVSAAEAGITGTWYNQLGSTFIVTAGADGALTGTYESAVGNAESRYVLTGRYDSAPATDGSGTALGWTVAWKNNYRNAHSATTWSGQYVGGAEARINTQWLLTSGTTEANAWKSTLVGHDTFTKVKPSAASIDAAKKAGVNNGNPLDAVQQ

As to `CN1C(=O)[C@@H]2[C@@H](CC(COc3ccccc3)=C3[C@@H](CCc4ccccc4)OB(O)C[C@@H]32)C1=O`, the composite z-score in [1] was 0.0305; in test [6], -0.156; in test [7], -0.128; in the test with Torsin-1A (Homo sapiens) [8], 0.179; in the test with Torsin-1A (Homo sapiens) [9], 0.0191; in test [10] it was 0.394. The z-score was -0.706 (inactive) in test [2], 0.32 (inactive) in test [3], 1.76 (inactive) in test [4] and 0.89 (inactive) in test [5].

`NC(=O)NCC#Cc1ccc2c(c1)[C@]1(C(=O)N2)[C@H](c2ccc(OCCO)cc2)N2[C@H](c3ccccc3)[C@H](c3ccccc3)OC(=O)[C@H]2[C@@H]1C(=O)NC[C@H](O)c1ccccc1`: the composite z-score in [1] was -0.138; in [6], 0.079; in test [7], -0.0195; with Torsin-1A (Homo sapiens) [8], -0.17; in the test with Torsin-1A (Homo sapiens) [9], -0.288; in test [10] it was 0.398. The z-score in test [2] was -2.86 (inactive); in test [3], 0.0532 (inactive); in test [4], -0.671 (inactive); in test [5], -0.648 (inactive).

For the compound `C=C(COC)C(=O)CC[C@@H](OC(=O)c1ccccc1-c1ccccc1C(=O)O)c1ccc(OCCO)cc1`, the composite z-score was 0.238 in [1]; -0.986 in test [6]; 0.0018 in test [7]; -0.0281 with Torsin-1A (Homo sapiens) [8]; 1.15 with Torsin-1A (Homo sapiens) [9]; 1.86 in test [10]. The z-score was -0.043 (inactive) in test [2], -0.147 (inactive) in test [3], 0.727 (inactive) in test [4] and 1.36 (inactive) in test [5].

With `CN(C)C(=O)[C@@]1(Cc2ccccc2CN=[N+]=[N-])COC(c2ccc(OCCCO)cc2)=N1`, the composite z-score was 0.0037 in test [1]; -0.0988 in test [6]; -0.0288 in test [7]; -0.184 with Torsin-1A (Homo sapiens) [8]; 0.715 in the test with Torsin-1A (Homo sapiens) [9]; -1.22 in [10]. For the same compound, the z-score in [2] is -3.16 (inactive); in test [3] it was -0.632 (inactive); in test [4], -1.34 (inactive); in test [5] it was -1.65 (inactive).

As for `COC(=O)C1(Cc2ccccc2)C=C2C(=C(C)C(=O)C2C)CN1` (stereo not given), the composite z-score was 0.266 in test [1]; 0.621 in [6]; 0.155 in test [7]; 0.103 in the test with Torsin-1A (Homo sapiens) [8]; 0.0914 in the test with Torsin-1A (Homo sapiens) [9]; -0.691 in [10]. The z-score was -0.723 (inactive) in test [2], 0.454 (inactive) in [3], 0.0075 (inactive) in test [4] and 0.727 (inactive) in [5].

With `CN(C)CCCCNC(=O)[C@H]1C[C@H]2C(=O)N3CCC[C@H]3C(=O)N2[C@H]1c1cccc(OCCO)c1`, the composite z-score was -0.202 in [1]; 1.89 in [6]; -0.0403 in test [7]; -0.107 in the test with Torsin-1A (Homo sapiens) [8]; 0.98 in the test with Torsin-1A (Homo sapiens) [9]; 1.17 in test [10]. The z-score in test [2] is 0.196 (inactive); in test [3], -1.17 (inactive); in [4], 0.0043 (inactive); in [5], -0.258 (inactive).

For the compound `CC(C)NC(=O)[C@@H]1c2ccccc2C(=O)N(Cc2ccc(OC(F)(F)F)cc2)[C@H]1c1ccc(CO)cc1`, the composite z-score in [1] was determined as 0.663; in [6], 0.201; in test [7], 0.618; in the test with Torsin-1A (Homo sapiens) [8] it was 1.12; in the test with Torsin-1A (Homo sapiens) [9], 0.39; in test [10], 1.81. For the same compound, the z-score in test [2] is -1.54 (inactive); in test [3], -0.294 (inactive); in test [4] it was -0.0243 (inactive); in test [5] it was 0.442 (inactive).

With `CC(C)NC(=O)[C@@H]1c2ccccc2C(=O)N(Cc2ccccc2C(F)(F)F)[C@H]1c1ccc(CO)cc1`, the composite z-score in [1] is -0.0854; in test [6] it was -0.962; in test [7], -0.169; in the test with Torsin-1A (Homo sapiens) [8], -0.371; with Torsin-1A (Homo sapiens) [9], 0.0029; in test [10] it was -0.214. For the same compound, the z-score is -2.26 (inactive) in [2], -0.949 (inactive) in test [3], -0.179 (inactive) in test [4] and 1.71 (inactive) in test [5].

As to `CC(C)(C)N1CC=CC23O[C@@H]4C=CCCOC(=O)C4[C@H]2C(=O)N(CCCCCCO)[C@@H]3C1=O` (stereo not given in full), the composite z-score was -0.515 in test [1]; -0.703 in test [6]; -0.0933 in test [7]; -1.15 with Torsin-1A (Homo sapiens) [8]; -1.29 with Torsin-1A (Homo sapiens) [9]; 0.833 in [10]. Moreover, the z-score is 0.451 (inactive) in [2], 0.595 (inactive) in test [3], -0.0899 (inactive) in test [4] and -0.254 (inactive) in test [5].

Regarding `COc1ccc([Si](C)(C)[C@H]2[C@H](CCO)O[C@@]3(C(=O)N(Cc4ccc(NC(=O)[C@H](C)O)cc4)c4ccccc43)[C@@H]2C)cc1`, the composite z-score in [1] is 0.185; in test [6], 0.674; in test [7], -0.0405; in the test with Torsin-1A (Homo sapiens) [8] it was 0.189; in the test with Torsin-1A (Homo sapiens) [9], 0.753; in test [10] it was 0.785. In addition, the z-score in [2] was -8.05 (active); in test [3], -0.159 (inactive); in test [4], 5 (inactive); in test [5] it was -1.71 (inactive).

For `NCCCCCCNC(=O)[C@@H]1C[C@@H]2C(=O)N3CCC[C@H]3C(=O)N2[C@@H]1c1cccc(OCCO)c1`, the composite z-score in [1] is 0.587; in [6], 0.56; in test [7], -0.024; with Torsin-1A (Homo sapiens) [8], 2.21; in the test with Torsin-1A (Homo sapiens) [9], 1.07; in [10], 0.513. Also, the z-score is -0.182 (inactive) in test [2], 0.884 (inactive) in test [3], -0.386 (inactive) in test [4] and -1.43 (inactive) in [5].

For `C[C@@H]1NC(=O)C([C@@H](C)OCc2ccccc2)NC(=O)[C@@]23C(=O)N[C@@H](Cc4ccccc4)C2[C@H](C)[C@@]2(C)O[C@H]2C3/C=C/C/C=C\CNC1=O` (stereo not given in full), the composite z-score was 0.0076 in test [1]; -1.07 in [6]; -0.25 in test [7]; 0.0772 with Torsin-1A (Homo sapiens) [8]; 0.0936 with Torsin-1A (Homo sapiens) [9]; 1.12 in [10]. The z-score in test [2] is -0.371 (inactive); in [3], 0.571 (inactive); in [4], -0.507 (inactive); in [5] it was 0.428 (inactive).

With `COCCOC(=O)N1C(=O)[C@@]2(c3cc(C#CCC(C(=O)OC)C(=O)OC)ccc31)[C@H](C(=O)Nc1nc3ccccc3s1)[C@H]1C(=O)O[C@H](c3ccccc3)[C@H](c3ccccc3)N1[C@@H]2c1ccc(O)cc1`, the composite z-score in [1] stood at 0.624; in test [6] it was 1.27; in [7] it was 0.326; with Torsin-1A (Homo sapiens) [8] it was 0.391; with Torsin-1A (Homo sapiens) [9] it was 0.0756; in test [10], 1.84. Further, the z-score in test [2] is -0.869 (inactive); in [3], 0.446 (inactive); in test [4], -1.14 (inactive); in [5], 0.316 (inactive).

Turning to `N#Cc1ccc(C(O)C2C=CC3C(=O)NC(=O)C3N2Nc2ccc(Cl)cc2Cl)cc1` (stereo not given), the composite z-score was -0.0844 in test [1]; 0.865 in test [6]; 0.104 in test [7]; -0.404 in the test with Torsin-1A (Homo sapiens) [8]; 0.0924 in the test with Torsin-1A (Homo sapiens) [9]; -0.855 in test [10]. Besides, the z-score is 0.199 (inactive) in test [2], -0.376 (inactive) in test [3], 0.629 (inactive) in test [4] and -0.728 (inactive) in [5].
